Assay in all cases: DAPPL (digital affinity profiling via proximity ligation, sequencing); 10 mM Tris-HCl pH 7.5, 50 mM NaCl, 1 mM DTT, 4% glycerol, room temperature, 30 min; GST-TFs on glutathione beads, 16-mer random dsDNA library, 0.1% formaldehyde crosslink after washing; high values mean tight binding
Holding throughout (settings): protein: recombinant; tags: N-terminal GST; dsDNA, one strand shown

In one assay the target is T1, FLI1 (Homo sapiens, UniProt Q01543 1-452).
T1 sequence: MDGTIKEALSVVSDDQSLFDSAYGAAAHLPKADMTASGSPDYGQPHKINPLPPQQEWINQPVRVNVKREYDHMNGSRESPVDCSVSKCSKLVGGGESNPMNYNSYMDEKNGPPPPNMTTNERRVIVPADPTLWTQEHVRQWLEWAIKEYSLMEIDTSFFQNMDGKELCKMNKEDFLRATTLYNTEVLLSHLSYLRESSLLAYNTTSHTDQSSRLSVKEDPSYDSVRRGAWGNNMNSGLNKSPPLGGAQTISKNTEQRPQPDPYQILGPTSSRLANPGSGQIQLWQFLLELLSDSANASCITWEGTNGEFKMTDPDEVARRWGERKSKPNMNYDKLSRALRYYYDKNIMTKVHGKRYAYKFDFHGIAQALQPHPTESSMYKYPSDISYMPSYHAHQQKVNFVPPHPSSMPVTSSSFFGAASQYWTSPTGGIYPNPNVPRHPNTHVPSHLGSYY
The gist of the method: (§1)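 After expression in yeast as GST fusions, human transcription factors were bound to glutathione beads, DNA-barcoded and mixed with a tag-only sample. The pools were incubated with 200 nmole of a 16-mer random double-stranded DNA library in Tris/NaCl/DTT/glycerol buffer (30 min, room temperature), washed and crosslinked with 0.1% formaldehyde. Proximity ligation with BsaI/T4 ligase ran for 1 h at 37 °C, before PCR amplification and sequencing on an Illumina NextSeq500. Binding signal is a hexamer's read frequency for a factor divided by its frequency for the tag-only sample.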

The target of the next assay is T2, ELK1 (Homo sapiens, UniProt P19419 1-428).
T2 sequence: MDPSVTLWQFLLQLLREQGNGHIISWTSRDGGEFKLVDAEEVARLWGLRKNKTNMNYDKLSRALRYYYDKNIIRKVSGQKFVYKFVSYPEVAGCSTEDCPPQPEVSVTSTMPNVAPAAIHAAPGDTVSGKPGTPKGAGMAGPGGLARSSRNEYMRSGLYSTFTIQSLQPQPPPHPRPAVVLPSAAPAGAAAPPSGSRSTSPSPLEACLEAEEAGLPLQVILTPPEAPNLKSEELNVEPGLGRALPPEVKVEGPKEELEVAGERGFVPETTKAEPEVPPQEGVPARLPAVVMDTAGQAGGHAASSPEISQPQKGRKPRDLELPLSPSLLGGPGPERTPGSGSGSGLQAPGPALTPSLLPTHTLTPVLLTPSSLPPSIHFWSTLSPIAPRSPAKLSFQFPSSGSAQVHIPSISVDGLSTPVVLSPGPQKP
The gist of the method:
as §1

The next assay addresses T3, GABPA (Homo sapiens, UniProt Q06546 1-454).
T3 sequence: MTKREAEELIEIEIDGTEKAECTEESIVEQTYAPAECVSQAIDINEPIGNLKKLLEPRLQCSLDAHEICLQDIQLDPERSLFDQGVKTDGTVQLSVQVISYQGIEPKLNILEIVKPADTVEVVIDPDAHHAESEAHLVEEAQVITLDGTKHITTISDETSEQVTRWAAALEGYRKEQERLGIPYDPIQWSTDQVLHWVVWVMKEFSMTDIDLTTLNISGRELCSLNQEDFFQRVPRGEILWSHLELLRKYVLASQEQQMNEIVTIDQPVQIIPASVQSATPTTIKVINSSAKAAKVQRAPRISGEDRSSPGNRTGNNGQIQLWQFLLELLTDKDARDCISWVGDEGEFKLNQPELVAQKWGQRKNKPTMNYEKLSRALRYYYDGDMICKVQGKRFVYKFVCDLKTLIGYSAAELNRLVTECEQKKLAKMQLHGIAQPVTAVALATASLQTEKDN
An outline of the steps:
as §1

In another assay the target is T4, ERG (Homo sapiens, UniProt P11308 1-479).
T4 sequence: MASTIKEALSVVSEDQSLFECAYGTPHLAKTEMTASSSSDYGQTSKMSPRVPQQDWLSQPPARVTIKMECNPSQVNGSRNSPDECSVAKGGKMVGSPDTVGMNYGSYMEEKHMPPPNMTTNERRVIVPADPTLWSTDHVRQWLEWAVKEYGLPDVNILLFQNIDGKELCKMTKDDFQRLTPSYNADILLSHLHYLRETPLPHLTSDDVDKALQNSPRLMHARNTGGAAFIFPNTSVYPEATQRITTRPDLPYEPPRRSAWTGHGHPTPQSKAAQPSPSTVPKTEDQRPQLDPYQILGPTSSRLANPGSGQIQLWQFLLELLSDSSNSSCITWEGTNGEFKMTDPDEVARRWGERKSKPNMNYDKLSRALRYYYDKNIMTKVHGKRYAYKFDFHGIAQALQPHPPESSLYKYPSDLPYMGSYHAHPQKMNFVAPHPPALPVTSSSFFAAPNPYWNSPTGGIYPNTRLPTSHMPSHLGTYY
The gist of the method:
as §1

A further assay has as its target ELF1 (Homo sapiens, UniProt P32519 1-619). An outline of the steps: as §1
A further assay deals with T5, EHF (Homo sapiens, UniProt Q9NZC4 1-300).
T5 sequence: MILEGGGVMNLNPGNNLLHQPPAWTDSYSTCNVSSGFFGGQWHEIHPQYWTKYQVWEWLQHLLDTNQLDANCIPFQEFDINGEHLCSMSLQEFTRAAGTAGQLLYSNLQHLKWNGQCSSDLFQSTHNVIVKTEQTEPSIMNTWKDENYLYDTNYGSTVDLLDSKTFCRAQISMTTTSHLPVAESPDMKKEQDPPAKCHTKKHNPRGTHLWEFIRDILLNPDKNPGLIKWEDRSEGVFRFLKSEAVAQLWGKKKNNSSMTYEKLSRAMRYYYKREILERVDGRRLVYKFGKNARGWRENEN
An outline of the steps: as §1

For the next assay, the target named is SPI1 (Homo sapiens, UniProt P17947 1-270). The gist of the method:
as §1

In another assay the target is SPIB (Homo sapiens, UniProt Q01892 1-262). The gist of the method: as §1
Chain of SPIB (Q01892 whole entry): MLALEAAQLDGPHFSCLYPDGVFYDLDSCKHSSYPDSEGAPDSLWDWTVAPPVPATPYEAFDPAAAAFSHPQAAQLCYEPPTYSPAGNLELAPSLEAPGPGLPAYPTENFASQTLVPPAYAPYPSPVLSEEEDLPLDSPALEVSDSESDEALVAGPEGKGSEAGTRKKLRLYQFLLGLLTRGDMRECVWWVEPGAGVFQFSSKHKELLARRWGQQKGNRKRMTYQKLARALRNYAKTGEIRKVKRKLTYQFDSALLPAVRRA
The next assay addresses ETV5 (Homo sapiens, UniProt P41161 1-510). An outline of the steps: as §1
Another assay deals with T6, SPIC (Homo sapiens, UniProt Q8N5J4 1-248).
T6 sequence: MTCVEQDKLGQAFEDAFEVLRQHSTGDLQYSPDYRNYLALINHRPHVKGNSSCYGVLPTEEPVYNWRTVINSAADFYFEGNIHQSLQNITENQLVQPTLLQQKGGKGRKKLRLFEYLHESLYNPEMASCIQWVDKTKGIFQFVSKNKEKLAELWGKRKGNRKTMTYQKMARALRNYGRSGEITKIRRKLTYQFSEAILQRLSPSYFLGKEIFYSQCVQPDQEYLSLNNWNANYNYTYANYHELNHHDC
An outline of the steps: as §1

A further assay addresses ELF4 (Homo sapiens, UniProt Q99607 1-663). The gist of the method: as §1
A further assay has as its target ETV1 (Homo sapiens, UniProt P50549 1-477). The gist of the method:
as §1

A further assay addresses T7, ERF (Homo sapiens, UniProt P50548 1-548).
T7 sequence: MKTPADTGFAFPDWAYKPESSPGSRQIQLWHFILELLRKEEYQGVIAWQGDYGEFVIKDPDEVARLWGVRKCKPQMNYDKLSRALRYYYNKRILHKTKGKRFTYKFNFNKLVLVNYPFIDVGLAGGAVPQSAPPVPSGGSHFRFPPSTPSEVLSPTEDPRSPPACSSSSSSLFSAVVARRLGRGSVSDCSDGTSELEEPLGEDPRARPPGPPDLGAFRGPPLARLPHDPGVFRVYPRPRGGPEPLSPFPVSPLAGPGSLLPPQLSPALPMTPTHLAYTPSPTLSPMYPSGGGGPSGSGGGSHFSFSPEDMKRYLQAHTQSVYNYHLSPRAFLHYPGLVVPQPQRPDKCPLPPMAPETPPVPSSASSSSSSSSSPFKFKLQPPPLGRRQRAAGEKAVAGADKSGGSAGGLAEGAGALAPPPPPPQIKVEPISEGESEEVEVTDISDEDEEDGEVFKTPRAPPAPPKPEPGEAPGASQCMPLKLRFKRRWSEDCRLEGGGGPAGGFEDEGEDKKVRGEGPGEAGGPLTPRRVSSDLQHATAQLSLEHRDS
The gist of the method:
as §1

A further assay has as its target T8, ETV3L (Homo sapiens, UniProt Q6ZN32 1-361).
T8 sequence: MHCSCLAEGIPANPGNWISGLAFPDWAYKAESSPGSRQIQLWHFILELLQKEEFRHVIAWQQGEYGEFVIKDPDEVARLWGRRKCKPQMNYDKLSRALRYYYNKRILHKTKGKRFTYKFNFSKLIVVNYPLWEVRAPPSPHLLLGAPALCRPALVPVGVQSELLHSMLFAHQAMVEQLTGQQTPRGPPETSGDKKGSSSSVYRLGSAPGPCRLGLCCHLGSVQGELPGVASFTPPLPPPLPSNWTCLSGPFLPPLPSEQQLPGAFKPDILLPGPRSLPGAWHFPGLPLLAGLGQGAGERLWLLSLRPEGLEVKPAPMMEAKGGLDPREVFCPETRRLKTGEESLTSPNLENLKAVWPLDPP
An outline of the steps:
as §1

In another assay the target is T9, ELF5 (Homo sapiens, UniProt Q9UKW6-2 1-255).
T9 sequence: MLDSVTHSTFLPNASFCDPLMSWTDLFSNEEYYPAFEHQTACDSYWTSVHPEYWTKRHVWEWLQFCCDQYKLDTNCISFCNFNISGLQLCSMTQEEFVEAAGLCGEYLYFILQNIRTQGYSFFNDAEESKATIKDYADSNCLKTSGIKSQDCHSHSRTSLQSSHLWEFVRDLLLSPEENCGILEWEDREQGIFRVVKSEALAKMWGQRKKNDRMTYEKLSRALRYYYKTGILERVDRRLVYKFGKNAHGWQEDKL
An outline of the steps:
as §1

For a further assay, the target named is T10, ETV3 (Homo sapiens, UniProt P41162-2 1-143).
T10 sequence: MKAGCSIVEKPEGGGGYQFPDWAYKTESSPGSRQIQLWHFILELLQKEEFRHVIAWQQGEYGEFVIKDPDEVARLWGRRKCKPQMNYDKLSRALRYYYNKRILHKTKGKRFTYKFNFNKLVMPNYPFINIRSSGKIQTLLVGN
An outline of the steps:
as §1

Chain of ELF4 (Q99607 whole entry): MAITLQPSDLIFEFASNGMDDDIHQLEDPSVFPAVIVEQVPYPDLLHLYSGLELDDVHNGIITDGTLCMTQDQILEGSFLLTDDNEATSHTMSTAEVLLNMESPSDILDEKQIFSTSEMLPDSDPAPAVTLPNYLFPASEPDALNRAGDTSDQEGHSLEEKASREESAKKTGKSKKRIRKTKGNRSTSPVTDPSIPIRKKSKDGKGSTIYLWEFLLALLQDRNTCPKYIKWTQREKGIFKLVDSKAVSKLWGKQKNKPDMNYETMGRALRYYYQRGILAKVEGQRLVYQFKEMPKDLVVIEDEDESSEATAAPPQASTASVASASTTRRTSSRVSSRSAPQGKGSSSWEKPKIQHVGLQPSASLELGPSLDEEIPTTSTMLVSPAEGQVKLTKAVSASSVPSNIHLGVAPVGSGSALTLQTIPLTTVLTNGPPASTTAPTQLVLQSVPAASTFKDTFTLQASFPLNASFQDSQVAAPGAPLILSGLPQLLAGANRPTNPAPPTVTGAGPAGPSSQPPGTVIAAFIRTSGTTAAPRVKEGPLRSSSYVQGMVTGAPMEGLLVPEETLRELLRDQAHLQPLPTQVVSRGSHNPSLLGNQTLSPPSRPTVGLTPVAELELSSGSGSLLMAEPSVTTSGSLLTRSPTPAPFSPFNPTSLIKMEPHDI
Chain of ETV1 (P50549 whole entry): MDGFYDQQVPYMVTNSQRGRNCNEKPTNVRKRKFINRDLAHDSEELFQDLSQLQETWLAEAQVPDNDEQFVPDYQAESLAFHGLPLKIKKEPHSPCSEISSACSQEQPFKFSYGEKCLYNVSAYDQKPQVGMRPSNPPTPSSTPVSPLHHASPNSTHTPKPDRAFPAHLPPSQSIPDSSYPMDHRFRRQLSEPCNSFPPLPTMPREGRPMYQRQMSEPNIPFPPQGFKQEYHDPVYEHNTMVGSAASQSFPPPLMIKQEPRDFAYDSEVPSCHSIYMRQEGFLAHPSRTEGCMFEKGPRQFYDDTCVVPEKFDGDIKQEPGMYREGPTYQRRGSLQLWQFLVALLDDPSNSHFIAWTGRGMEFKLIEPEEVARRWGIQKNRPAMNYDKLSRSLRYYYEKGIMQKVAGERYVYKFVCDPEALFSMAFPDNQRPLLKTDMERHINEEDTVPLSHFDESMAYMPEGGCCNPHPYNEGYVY
Chain of ELF1 (P32519 whole entry): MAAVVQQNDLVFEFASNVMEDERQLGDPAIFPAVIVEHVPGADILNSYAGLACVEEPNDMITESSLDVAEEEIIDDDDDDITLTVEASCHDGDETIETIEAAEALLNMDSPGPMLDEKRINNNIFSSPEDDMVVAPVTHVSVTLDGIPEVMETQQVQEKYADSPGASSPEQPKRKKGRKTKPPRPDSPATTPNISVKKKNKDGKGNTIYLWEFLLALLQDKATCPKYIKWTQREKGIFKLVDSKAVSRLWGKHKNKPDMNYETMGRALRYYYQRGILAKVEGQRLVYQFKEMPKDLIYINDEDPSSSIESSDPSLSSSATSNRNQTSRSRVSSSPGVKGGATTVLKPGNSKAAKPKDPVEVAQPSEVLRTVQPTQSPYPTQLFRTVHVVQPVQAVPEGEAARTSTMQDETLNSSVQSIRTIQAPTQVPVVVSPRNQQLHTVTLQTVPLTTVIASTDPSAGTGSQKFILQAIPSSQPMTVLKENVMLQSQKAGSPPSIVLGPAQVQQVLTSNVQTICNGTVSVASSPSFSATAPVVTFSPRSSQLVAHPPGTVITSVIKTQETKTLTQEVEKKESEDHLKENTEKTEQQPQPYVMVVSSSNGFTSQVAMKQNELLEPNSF
Chain of ETV5 (P41161 whole entry): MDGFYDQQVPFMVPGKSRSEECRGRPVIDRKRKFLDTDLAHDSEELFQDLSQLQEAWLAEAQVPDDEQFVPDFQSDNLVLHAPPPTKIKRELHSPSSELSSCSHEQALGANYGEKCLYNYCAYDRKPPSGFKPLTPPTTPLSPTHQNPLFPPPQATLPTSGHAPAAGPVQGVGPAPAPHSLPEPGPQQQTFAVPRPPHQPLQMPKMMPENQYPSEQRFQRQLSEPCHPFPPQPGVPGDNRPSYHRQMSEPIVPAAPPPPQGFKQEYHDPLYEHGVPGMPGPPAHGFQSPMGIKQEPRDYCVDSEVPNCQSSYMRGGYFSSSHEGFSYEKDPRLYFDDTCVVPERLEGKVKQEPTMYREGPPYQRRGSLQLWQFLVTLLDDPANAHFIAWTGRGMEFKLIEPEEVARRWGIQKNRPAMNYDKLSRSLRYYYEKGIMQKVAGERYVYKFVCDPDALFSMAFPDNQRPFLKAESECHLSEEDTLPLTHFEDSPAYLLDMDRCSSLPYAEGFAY

With GTTGAT, the binding signal with FLI1 was 1.04 fold enrichment (6-mer frequency, TF over GST control); with ELK1, 1.12 fold enrichment (6-mer frequency, TF over GST control); in the assay with GABPA it was 1.12 fold enrichment (6-mer frequency, TF over GST control); in the assay with ERG, 1.08 fold enrichment (6-mer frequency, TF over GST control); with ELF1, 1.11 fold enrichment (6-mer frequency, TF over GST control); in the assay with EHF, 1.04 fold enrichment (6-mer frequency, TF over GST control). In addition, the binding signal with SPI1 is 1.12 fold enrichment (6-mer frequency, TF over GST control); with SPIB it was 1.1 fold enrichment (6-mer frequency, TF over GST control); with ETV5, 1.14 fold enrichment (6-mer frequency, TF over GST control); with SPIC, 1.17 fold enrichment (6-mer frequency, TF over GST control); in the assay with ELF4, 1.15 fold enrichment (6-mer frequency, TF over GST control); with ETV1, 1.09 fold enrichment (6-mer frequency, TF over GST control). Also, the binding signal with ERF was 1.05 fold enrichment (6-mer frequency, TF over GST control); with ETV3L it was 1.09 fold enrichment (6-mer frequency, TF over GST control); with ELF5, 1.05 fold enrichment (6-mer frequency, TF over GST control); with ETV3, 1.08 fold enrichment (6-mer frequency, TF over GST control).
